Results as given in PubChem BioAssay (EPA / NIEHS).
Records with an inconclusive call do not appear. Activity calls are given as the source filed them. How the source made its calls, unless noted: active means hit-call score of the fitted dose curve at least 0.9, where 1 is the maximum; inconclusive means response in the unintended direction; inactive means score below 0.9.

Columns and labels:
[1] = target: human Peroxisome Proliferator-activated Receptor alpha (PPARa), PPARA (gene 5465) (UniProt Q07869); test: ATG_PPARa_TRANS: Attagene TRANS-FACTORIAL HepG2 Assay for human Peroxisome Proliferator-activated Receptor alpha (PPARa) (AID 2283001)
How it was run: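 Gain-of-signal endpoint: reporter mRNA induction relative to DMSO, detected by fluorescent RT-PCR and capillary electrophoresis. HepG2 cells transiently carried GAL4-UAS-driven reporter units plus NR-Gal4 fusion; exposure lasted 24 h.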

[2] = BSK_3C_Proliferation: Cell Proliferation Assessment in the BioMAP Diversity Plus: 3C Assay (AID 2283006; active means hit-call score of the fitted dose curve at least 0.9, where 1 is the maximum; inactive means score below 0.9;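 on AC50: potency may reflect either rise or fall in cell number versus DMSO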); conditions: primary human endothelial cells (HUVEC)
How it was run: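 Read-out is total protein by SRB absorbance at 560 nm, taken as a proxy for relative cell number. Primary human umbilical vein endothelium cultured below confluence was dosed for 48 h, TCA-fixed and SRB-stained; curves were fitted bidirectionally versus DMSO.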

[3] = target: Nuclear receptor subfamily 1 group I member 2 (Homo sapiens) (UniProt O75469); test: ATG_PXR_TRANS: Attagene TRANS-FACTORIAL HepG2 Assay for human Pregnane X Receptor (PXR) (AID 2283008)
How it was run: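 HepG2 cells transiently transfected with multiple reporter units, here a PXR-GAL4 chimera driving a GAL4-UAS reporter; 24 h compound exposure. Reporter mRNA measured by RT-PCR, FAM labelling and capillary electrophoresis; gain of signal fitted against DMSO baseline.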

[4] = target: human RAR-related Orphan Receptor beta (RORb), RORB (gene 6096) (UniProt Q92753); test: ATG_RORb_TRANS: Attagene TRANS-FACTORIAL HepG2 Assay for human RAR-related Orphan Receptor beta (RORb) (AID 2283010);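 on AC50: potency for increased reporter mRNA meaning activation of RORb-Gal4 chimera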
How it was run: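 Readout is reporter-gene mRNA induction, detected as fluorescence after RT-PCR and capillary electrophoresis, fitted for gain of signal against DMSO controls. Transiently transfected HepG2 liver cells carrying GAL4-UAS reporter constructs were treated for 24 hours.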

[5] = target: Retinoic acid receptor RXR-alpha (Homo sapiens) (UniProt P19793); test: ATG_RXRa_TRANS: Attagene TRANS-FACTORIAL HepG2 Assay for human Retinoid X Receptor alpha (RXRa) (AID 2283012)
How it was run: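 Transient transfection of human HepG2 with multiple GAL4-UAS reporter constructs; 24 h compound exposure; total RNA isolated, reverse-transcribed, PCR-amplified, 6-FAM labelled, HpaI-cut, resolved by capillary electrophoresis. Positive-direction fit versus DMSO.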

[6] = target: human Retinoid X Receptor beta (RXRb), RXRB (gene 6257) (UniProt P28702); test: ATG_RXRb_TRANS: Attagene TRANS-FACTORIAL HepG2 Assay for human Retinoid X Receptor beta (RXRb) (AID 2283013)
How it was run: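 Transfect HepG2 with GAL4-UAS multi-reporter constructs (chimeric NR-Gal4, TRANS format); dose compound 24 h; isolate RNA, RT-PCR, FAM primer extension, HpaI digest; quantify by capillary electrophoresis; positive direction vs DMSO.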

[7] = target: human Thyroid Receptor alpha (THRa1), THRA (gene 7067) (UniProt P10827); test: ATG_THRa1_TRANS: Attagene TRANS-FACTORIAL HepG2 Assay for human Thyroid Receptor alpha (THRa1) (AID 2283014)
How it was run: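 Transcripts from GAL4-UAS-driven reporters, measured after 24 h compound exposure by RT-PCR plus capillary electrophoresis of 6-FAM-labeled fragments, were fitted for gain of signal relative to DMSO. Cells: transiently transfected HepG2 expressing NR-Gal4 chimeras.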

[8] = read-out: E-selectin (Homo sapiens) (UniProt P16581); test: BSK_3C_Eselectin: BioMAP Diversity Plus: 3C Assay for Eselectin Biomarker Activity (AID 2283015; active means hit-call score of the fitted dose curve at least 0.9, where 1 is the maximum; inactive means score below 0.9); conditions: primary human endothelial cells (HUVEC); actives raise or lower the signal
How it was run: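 E-selectin ELISA readout, fitted bidirectionally relative to DMSO, taken 24 h post-dosing in HUVEC cultures of the 3C system. Overt cytotoxicity tracked with sulforhodamine B staining of parallel wells.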

[9] = read-out: Interleukin-1 alpha (IL1a), IL1A (gene 3552); test: BSK_BE3C_IL1a: BioMAP Diversity Plus: BE3C Assay for Interleukin-1 alpha (IL1a) Biomarker Activity (AID 2283016; active means hit-call score of the fitted dose curve at least 0.9, where 1 is the maximum; inactive means score below 0.9); conditions: primary human bronchial epithelial cells; actives raise or lower the signal
How it was run: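 BE3C primary human bronchial epithelium; cpd 24 h; IL-1a by ELISA; bidirectional fit vs DMSO; parallel SRB (0.1% SRB, 10% TCA fix, 560 nm) for cytotoxicity.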

[10] = read-out: Monocyte Chemoattractant Protein-1 (MCP1), CCL2 (gene 6347); test: BSK_3C_MCP1: BioMAP Diversity Plus: 3C Assay for Monocyte Chemoattractant Protein-1 (MCP1) Biomarker Activity (AID 2283017; active means hit-call score of the fitted dose curve at least 0.9, where 1 is the maximum; inactive means score below 0.9); conditions: primary human endothelial cells (HUVEC); actives raise or lower the signal
How it was run: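 MCP-1 was measured by ELISA 24 h after dosing in primary HUVEC 3C cultures and fitted in both directions relative to DMSO; cytotoxicity was checked by SRB total-protein staining in parallel wells.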

[11] = read-out: Monocyte Chemoattractant Protein-1 (MCP1), CCL2 (gene 6347); test: BSK_4H_MCP1: BioMAP Diversity Plus: 4H Assay for Monocyte Chemoattractant Protein-1 (MCP1) Biomarker Activity (AID 2283018; active means hit-call score of the fitted dose curve at least 0.9, where 1 is the maximum; inactive means score below 0.9); conditions: primary human endothelial cells (HUVEC); actives raise or lower the signal
How it was run: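 ELISA read-out of MCP-1 from human vascular endothelial primary cells taken at 24 hours after compound exposure. Activity was fitted in both directions relative to DMSO, which served as negative control.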

[12] = read-out: Interleukin-8 (IL8), CXCL8 (gene 3576); test: BSK_3C_IL8: BioMAP Diversity Plus: 3C Assay for Interleukin-8 (IL8) Biomarker Activity (AID 2283020; active means hit-call score of the fitted dose curve at least 0.9, where 1 is the maximum; inactive means score below 0.9); conditions: primary human endothelial cells (HUVEC); actives raise or lower the signal
How it was run: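 ELISA read-out of IL-8 from human umbilical vein endothelium, measured 24 h after chemical dosing. Activity is expressed relative to DMSO negative control, with both increases and decreases fitted.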

[13] = read-out: Monokine induced gamma interferon (MIG), CXCL9 (gene 4283); test: BSK_3C_MIG: BioMAP Diversity Plus: 3C Assay for Monokine induced gamma interferon (MIG) Biomarker Activity (AID 2283021; active means hit-call score of the fitted dose curve at least 0.9, where 1 is the maximum; inactive means score below 0.9;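 on AC50: MIG protein level measured by immunoassay in the treated endothelial cultures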); conditions: primary human endothelial cells (HUVEC); actives raise or lower the signal
How it was run: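 Read-out is ELISA detection of MIG on human umbilical vein endothelial cells, taken 24 h after dosing. Gain or loss of signal was scored relative to DMSO controls using bidirectional curve fitting.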

[14] = target: human Vitamin D Receptor (VDR), VDR (gene 7421) (UniProt P11473); test: ATG_VDR_TRANS: Attagene TRANS-FACTORIAL HepG2 Assay for human Vitamin D Receptor (VDR) (AID 2283022)
How it was run: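 Transactivation by an exogenous VDR-Gal4 chimera in transiently transfected HepG2 cells was measured as reporter transcript level 24 hours after chemical treatment. RT-PCR products were analysed by capillary electrophoresis and fitted in the positive direction relative to DMSO.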

[15] = target: Peroxisome proliferator-activated receptor gamma (Homo sapiens) (UniProt P37231); test: ATG_PPARg_TRANS: Attagene TRANS-FACTORIAL HepG2 Assay for human Peroxisome Proliferator-activated Receptor-gamma (PPARg) (AID 2283007)
How it was run: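 After 24 h of chemical exposure, transfected HepG2 cells carrying PPARγ-Gal4 chimera reporter constructs are lysed for RNA. Reporter transcripts are measured by RT-PCR and capillary electrophoresis with fluorescent labelling, and gain of signal is fitted versus DMSO.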

[16] = target: human Retinoic Acid Receptor gamma (RARg), RARG (gene 5916) (UniProt P13631); test: ATG_RARg_TRANS: Attagene TRANS-FACTORIAL HepG2 Assay for human Retinoic Acid Receptor gamma (RARg) (AID 2283009)
How it was run: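 Transient transfection of HepG2 with multi-reporter constructs, then 24 h chemical treatment. Total RNA isolated, reverse-transcribed, PCR-amplified, fluorescently labelled and resolved by capillary electrophoresis; activity scored as mRNA induction versus DMSO.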

[17] = target: human RAR-related Orphan Receptor gamma (RORg), RORC (gene 6097) (UniProt P51449); test: ATG_RORg_TRANS: Attagene TRANS-FACTORIAL HepG2 Assay for human RAR-related Orphan Receptor gamma (RORg) (AID 2283011);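 on AC50: potency for induction of reporter transcripts above DMSO so activators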
How it was run: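 Reporter transcripts from a transfected RORg-GAL4 chimera in HepG2 cells were quantified 24 h after dosing by RT-PCR, 6-FAM labelling, HpaI digestion and capillary electrophoresis; increases over DMSO baseline were fitted.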

[18] = read-out: Human Leukocyte Antigen - DR isotype (HLADR), HLA-DRA (gene 3122); test: BSK_3C_HLADR: BioMAP Diversity Plus: 3C Assay for Human Leukocyte Antigen - DR isotype (HLADR) Biomarker Activity (AID 2283019; active means hit-call score of the fitted dose curve at least 0.9, where 1 is the maximum; inactive means score below 0.9); conditions: primary human endothelial cells (HUVEC); actives raise or lower the signal
How it was run: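 Bidirectional fitting against DMSO was applied to the HLA-DR ELISA signal from human umbilical vein endothelial cells, 24 h post-dose. Cytotoxicity came from parallel SRB total-protein staining; 3C proliferation was counted by SRB at 48 h.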

[19] = target: human Peroxisome Proliferator-activated Receptor delta (PPARd), PPARD (gene 5467) (UniProt Q03181); test: ATG_PPARd_TRANS: Attagene TRANS-FACTORIAL HepG2 Assay for human Peroxisome Proliferator-activated Receptor delta (PPARd) (AID 2283002)
How it was run: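 Measured quantity: GAL4-UAS reporter transcript induction in HepG2 after 24 h chemical dosing, with NR-Gal4 chimeras supplied by transient transfection. Detection by RT-PCR and capillary electrophoresis; upward fit against DMSO.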

[20] = read-out: Intercellular Adhesion Molecule 1 (ICAM1), ICAM1 (gene 3383); test: BSK_3C_ICAM1: BioMAP Diversity Plus: 3C Assay for Intercellular Adhesion Molecule 1 (ICAM1) Biomarker Activity (AID 2283003; active means hit-call score of the fitted dose curve at least 0.9, where 1 is the maximum; inactive means score below 0.9); conditions: primary human endothelial cells (HUVEC); actives raise or lower the signal
How it was run: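 ICAM-1 levels measured by ELISA after HUVEC cultures in the 3C system had been dosed for 24 h. Gain or loss of signal relative to DMSO was fitted in both directions.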

Measured: AC50

Sequence of Nuclear receptor subfamily 1 group I member 2 (Homo sapiens) (O75469 whole entry, looked up, the tested form may be a part): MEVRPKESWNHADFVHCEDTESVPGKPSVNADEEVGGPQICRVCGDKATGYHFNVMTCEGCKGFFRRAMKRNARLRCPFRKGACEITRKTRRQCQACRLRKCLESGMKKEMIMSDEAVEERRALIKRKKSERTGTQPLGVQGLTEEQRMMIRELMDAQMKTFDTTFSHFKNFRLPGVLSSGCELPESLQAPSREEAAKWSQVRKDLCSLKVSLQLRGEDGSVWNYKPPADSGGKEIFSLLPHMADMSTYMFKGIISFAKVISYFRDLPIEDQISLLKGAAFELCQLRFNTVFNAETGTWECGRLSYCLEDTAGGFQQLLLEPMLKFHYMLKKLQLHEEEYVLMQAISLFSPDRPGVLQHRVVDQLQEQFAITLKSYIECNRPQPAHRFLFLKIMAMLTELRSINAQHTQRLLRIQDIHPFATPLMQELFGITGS
Sequence of human Retinoid X Receptor beta (RXRb), RXRB (gene 6257) (P28702 whole entry, looked up, the tested form may be a part): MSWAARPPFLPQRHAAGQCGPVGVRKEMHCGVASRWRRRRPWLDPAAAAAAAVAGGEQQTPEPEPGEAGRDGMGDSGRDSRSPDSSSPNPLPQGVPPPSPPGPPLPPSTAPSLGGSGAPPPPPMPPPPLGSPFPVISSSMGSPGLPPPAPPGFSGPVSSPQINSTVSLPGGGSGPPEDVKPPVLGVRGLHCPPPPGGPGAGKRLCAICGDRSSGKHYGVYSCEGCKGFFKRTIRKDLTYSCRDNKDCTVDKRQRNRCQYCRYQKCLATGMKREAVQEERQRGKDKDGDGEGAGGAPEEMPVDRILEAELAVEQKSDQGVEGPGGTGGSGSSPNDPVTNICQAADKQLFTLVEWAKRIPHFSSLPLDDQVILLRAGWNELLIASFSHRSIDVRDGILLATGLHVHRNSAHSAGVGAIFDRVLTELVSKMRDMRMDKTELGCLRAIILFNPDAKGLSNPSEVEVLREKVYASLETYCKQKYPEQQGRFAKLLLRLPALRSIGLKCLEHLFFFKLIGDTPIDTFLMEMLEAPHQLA
Sequence of human Peroxisome Proliferator-activated Receptor alpha (PPARa), PPARA (gene 5465) (Q07869 whole entry, looked up, the tested form may be a part): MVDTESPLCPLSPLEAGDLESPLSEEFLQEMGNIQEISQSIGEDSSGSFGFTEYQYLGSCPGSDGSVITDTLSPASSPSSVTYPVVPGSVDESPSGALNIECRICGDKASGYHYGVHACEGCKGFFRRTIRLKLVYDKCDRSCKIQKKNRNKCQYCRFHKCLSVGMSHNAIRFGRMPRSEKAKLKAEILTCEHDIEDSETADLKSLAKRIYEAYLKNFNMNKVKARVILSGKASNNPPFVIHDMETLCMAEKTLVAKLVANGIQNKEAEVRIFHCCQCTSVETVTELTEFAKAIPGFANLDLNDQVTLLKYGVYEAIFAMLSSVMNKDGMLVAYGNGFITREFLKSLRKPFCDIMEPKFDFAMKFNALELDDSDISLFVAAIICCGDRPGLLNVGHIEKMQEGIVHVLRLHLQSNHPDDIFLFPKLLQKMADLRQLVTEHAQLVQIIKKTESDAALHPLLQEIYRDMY
Sequence of human Vitamin D Receptor (VDR), VDR (gene 7421) (P11473 whole entry, looked up, the tested form may be a part): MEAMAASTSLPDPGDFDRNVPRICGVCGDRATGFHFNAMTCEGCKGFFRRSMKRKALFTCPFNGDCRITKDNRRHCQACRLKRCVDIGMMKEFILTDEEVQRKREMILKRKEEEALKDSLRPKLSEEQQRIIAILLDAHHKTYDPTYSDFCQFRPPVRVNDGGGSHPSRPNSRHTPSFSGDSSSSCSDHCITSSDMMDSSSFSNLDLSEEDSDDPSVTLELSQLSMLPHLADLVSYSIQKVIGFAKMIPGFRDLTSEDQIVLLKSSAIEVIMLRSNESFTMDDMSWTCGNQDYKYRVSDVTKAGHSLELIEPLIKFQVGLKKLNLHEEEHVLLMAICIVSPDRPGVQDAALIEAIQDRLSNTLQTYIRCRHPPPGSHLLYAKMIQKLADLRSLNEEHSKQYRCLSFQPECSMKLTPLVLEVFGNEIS
Sequence of human RAR-related Orphan Receptor beta (RORb), RORB (gene 6096) (Q92753 whole entry, looked up, the tested form may be a part): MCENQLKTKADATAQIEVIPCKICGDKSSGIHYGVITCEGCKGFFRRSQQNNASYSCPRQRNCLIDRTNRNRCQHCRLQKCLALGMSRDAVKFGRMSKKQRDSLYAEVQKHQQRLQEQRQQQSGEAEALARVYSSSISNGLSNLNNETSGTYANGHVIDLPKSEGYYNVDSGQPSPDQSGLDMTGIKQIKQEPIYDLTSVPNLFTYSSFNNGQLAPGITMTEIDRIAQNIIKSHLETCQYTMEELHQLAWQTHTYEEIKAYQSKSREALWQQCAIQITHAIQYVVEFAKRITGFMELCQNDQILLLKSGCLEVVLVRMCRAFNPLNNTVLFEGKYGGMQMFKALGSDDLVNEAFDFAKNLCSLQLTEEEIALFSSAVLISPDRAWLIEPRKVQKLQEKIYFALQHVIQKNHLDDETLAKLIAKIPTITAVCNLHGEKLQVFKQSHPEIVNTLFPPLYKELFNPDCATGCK
Sequence of human RAR-related Orphan Receptor gamma (RORg), RORC (gene 6097) (P51449 whole entry, looked up, the tested form may be a part): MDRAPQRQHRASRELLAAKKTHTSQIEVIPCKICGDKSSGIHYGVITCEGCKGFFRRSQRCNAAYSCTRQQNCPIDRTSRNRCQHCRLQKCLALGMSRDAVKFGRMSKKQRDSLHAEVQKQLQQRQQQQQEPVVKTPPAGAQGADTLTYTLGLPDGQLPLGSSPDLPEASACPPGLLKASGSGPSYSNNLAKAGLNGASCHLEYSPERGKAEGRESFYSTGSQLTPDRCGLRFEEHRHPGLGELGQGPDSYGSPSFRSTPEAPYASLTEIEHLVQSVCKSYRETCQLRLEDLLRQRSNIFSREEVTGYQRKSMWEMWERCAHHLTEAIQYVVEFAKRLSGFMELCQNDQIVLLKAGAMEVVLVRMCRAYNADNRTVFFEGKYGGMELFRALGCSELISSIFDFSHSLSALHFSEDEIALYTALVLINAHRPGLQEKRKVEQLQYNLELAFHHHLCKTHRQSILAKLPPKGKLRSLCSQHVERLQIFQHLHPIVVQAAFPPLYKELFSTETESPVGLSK
Sequence of E-selectin (Homo sapiens) (P16581 whole entry, looked up): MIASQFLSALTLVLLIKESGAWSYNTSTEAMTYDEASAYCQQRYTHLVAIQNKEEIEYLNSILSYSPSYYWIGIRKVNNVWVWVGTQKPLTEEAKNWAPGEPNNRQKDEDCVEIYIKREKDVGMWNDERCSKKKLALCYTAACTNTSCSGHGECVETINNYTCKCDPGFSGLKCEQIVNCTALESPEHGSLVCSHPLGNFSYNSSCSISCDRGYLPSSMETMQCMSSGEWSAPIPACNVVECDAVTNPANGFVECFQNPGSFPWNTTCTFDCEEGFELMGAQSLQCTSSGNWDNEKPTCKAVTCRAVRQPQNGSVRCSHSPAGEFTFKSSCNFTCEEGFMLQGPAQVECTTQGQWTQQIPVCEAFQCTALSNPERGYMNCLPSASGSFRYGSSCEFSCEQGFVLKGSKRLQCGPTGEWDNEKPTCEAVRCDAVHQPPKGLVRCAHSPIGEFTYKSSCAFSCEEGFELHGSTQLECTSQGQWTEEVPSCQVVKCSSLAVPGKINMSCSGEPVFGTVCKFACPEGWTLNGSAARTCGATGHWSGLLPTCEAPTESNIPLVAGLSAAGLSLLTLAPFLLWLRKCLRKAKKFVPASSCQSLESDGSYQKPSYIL
Sequence of Peroxisome proliferator-activated receptor gamma (Homo sapiens) (P37231 whole entry, looked up, the tested form may be a part): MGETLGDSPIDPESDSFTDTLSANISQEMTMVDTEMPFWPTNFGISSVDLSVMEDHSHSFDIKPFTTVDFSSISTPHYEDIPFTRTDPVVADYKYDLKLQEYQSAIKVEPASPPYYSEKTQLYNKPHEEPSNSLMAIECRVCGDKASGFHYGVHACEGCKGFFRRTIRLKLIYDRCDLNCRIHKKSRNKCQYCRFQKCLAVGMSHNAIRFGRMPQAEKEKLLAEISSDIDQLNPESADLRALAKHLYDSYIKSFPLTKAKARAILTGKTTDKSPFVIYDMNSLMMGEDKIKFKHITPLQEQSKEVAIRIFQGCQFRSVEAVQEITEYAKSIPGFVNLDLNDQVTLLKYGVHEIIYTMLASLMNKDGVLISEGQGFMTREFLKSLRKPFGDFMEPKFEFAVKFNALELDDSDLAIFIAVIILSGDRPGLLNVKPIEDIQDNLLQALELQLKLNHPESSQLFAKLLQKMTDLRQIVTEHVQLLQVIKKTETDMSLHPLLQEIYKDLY
Sequence of human Thyroid Receptor alpha (THRa1), THRA (gene 7067) (P10827 whole entry, looked up, the tested form may be a part): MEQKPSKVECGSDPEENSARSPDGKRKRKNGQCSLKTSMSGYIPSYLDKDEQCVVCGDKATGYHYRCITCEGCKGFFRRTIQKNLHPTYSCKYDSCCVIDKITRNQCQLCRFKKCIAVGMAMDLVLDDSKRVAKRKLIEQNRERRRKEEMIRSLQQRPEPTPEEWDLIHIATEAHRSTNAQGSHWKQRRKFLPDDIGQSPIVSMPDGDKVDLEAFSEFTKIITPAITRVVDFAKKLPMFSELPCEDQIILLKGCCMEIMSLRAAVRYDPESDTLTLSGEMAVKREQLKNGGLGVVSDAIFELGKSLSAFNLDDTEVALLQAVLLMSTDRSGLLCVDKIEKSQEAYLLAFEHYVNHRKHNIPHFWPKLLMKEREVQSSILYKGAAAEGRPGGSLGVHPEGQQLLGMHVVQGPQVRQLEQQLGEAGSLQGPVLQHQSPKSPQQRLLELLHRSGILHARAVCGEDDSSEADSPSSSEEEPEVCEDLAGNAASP
Sequence of Retinoic acid receptor RXR-alpha (Homo sapiens) (P19793 whole entry, looked up, the tested form may be a part): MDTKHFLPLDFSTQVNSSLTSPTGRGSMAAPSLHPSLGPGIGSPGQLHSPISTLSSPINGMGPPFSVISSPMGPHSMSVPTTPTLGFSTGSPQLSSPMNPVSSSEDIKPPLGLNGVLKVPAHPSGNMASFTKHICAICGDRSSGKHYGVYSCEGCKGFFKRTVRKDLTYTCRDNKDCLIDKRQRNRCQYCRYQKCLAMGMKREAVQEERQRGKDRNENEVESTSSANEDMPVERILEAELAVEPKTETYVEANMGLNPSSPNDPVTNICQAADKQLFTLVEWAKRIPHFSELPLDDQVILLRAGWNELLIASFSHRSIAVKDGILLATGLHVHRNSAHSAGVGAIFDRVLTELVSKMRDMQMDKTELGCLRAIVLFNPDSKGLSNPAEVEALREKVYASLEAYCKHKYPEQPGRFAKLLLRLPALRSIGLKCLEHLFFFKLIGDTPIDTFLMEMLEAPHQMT

O=S(=O)(O)c1ccc(N=Nc2c(O)ccc3cc(S(=O)(=O)O)ccc23)cc1
inactive: [1] | [2] | [3] | [4] | [5] | [6] | [7] | [8] | [9] | [10] | [11] | [12] | [13] | [14]

Cc1nccn1-c1ccc(Sc2cccc(C3(C(N)=O)CCOCC3)c2)cc1
inactive: [1] | [3] | [16] | [4] | [17] | [5] | [7] | [8] | [10] | [13]
active: [2] 11.1 µM | [15] 1.85 µM | [9] 10.8 µM | [11] 4.95 µM | [18] 7.74 µM | [12] 11 µM | [14] 38 µM

CCCCC(CC)C(=O)OCCOCCOCCOC(=O)C(CC)CCCC (stereo not drawn)
active: [3] 27.5 µM
inactive: [19] | [20] | [2] | [15] | [5] | [8] | [9] | [11] | [18] | [12] | [13]

O=C1CN(N=Cc2ccc([N+](=O)[O-])o2)C(=O)N1
active: [2] 13.6 µM | [6] 45.6 µM | [8] 9.86 µM
inactive: [20] | [15] | [3] | [5] | [7] | [9] | [10] | [11] | [18] | [13] | [14]

COc1cc(C(C)C)c2c(c1)S(=O)(=O)N(COc1cc(=O)n3cccc(OCCN4CCCCC4)c3n1)C2=O
active: [2] 4.63 µM | [15] 2.75 µM | [3] 0.836 µM | [4] 3.53 µM | [17] 3.78 µM | [8] 6.54 µM | [9] 8.48 µM | [18] 8.31 µM
inactive: [1] | [16] | [5] | [7] | [11] | [13] | [14]

CCc1ccc(O)c(C(C)(C)C)c1
inactive: [1] | [15] | [4] | [7] | [9]
active: [2] 34.8 µM | [3] 17.4 µM | [5] 39.9 µM | [6] 8.8 µM | [8] 33.3 µM | [10] 30.9 µM | [11] 25 µM | [12] 30.4 µM | [13] 36 µM

CC(C)c1nnc2ccc(-c3ocnc3-c3cc(F)ccc3F)cn12
inactive: [1] | [2] | [15] | [3] | [16] | [5] | [6] | [8] | [9] | [11] | [13] | [14]
active: [12] 0.148 µM

Cn1cc[nH]c1=S
inactive: [1] | [2] | [6] | [8] | [9] | [11] | [18] | [12] | [13]

C[C@]12C=CC(=O)C=C1CC[C@H]1[C@@H]3C[C@@H](O)[C@](O)(C(=O)CO)[C@@]3(C)C[C@H](O)[C@@]12F
inactive: [1] | [2] | [3] | [4] | [17] | [5] | [6] | [7] | [8] | [9] | [10] | [11] | [12] | [13] | [14]

FC(F)=C(F)C(F)(F)C(F)(F)C(F)(F)C(F)(F)C(F)(F)C(F)(F)F
inactive: [1] | [2] | [15] | [3] | [16] | [17] | [5] | [6] | [7] | [8] | [9] | [10] | [11] | [18] | [12] | [13] | [14]
